We go through 20 compounds from PubChem BioAssay (EPA / NIEHS).

What is called AC50 is the concentration giving half of the maximal activity seen.

Structures are written as SMILES. Active and inactive are the calls of the source. Rule for the calls: active = hit-call score of the fitted dose curve at least 0.9, where 1 is the maximum; inactive = score below 0.9.

This assay in a line: ATG_GRE_CIS: Attagene CIS-FACTORIAL HepG2 Assay for human Glucocorticoid Response Elements (GRE) (AID 2282947). The settings on record: HepG2 GRE cis-reporter, Attagene multiplex mRNA; actives raise or lower the signal. An outline of the steps: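 HepG2 cells transiently transfected with multiple cis-promoter reporter units measure endogenous TF activity; 24 h compound exposure. Reporter mRNA quantified by RT-PCR, FAM labelling, HpaI digestion and capillary electrophoresis; bidirectional fit vs DMSO baseline.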
Consider `O=C(c1ccccc1)C(O)c1ccccc1` (stereo not given), for which the compound was called inactive.
The same measure, in the same setting: the same measure for `Cc1ccc2c(c1)C(=O)OC2=O`: “inactive”; for `CCCCCCCCc1ccc(S(=O)(=O)O)cc1`: “inactive”.
`CCCCCCC(CO)CCCC` (stereo not given): the compound was classed as inactive.
The same measure, in the same setting: the same measure for `Nc1ccc2cc(S(=O)(=O)O)cc(O)c2c1N=Nc1ccccc1C(F)(F)F`: “inactive”; for `CCCOCCO`: “inactive”.
For `COCCc1ccc(OCC(O)CNC(C)C)cc1` (stereo not given), the outcome was inactive.
Regarding `FC(F)(F)COCC(F)(F)F`, the compound was called inactive.
On to `O=C(Nc1ccc([N+](=O)[O-])cc1)Nc1ccc([N+](=O)[O-])cc1` (tested in a mixture with another compound), for which the compound was called inactive.
The same measure, in the same setting: the same measure for `COc1cc(Cl)c(OC)cc1N`: “inactive”; for `CCCCCC(C=O)=Cc1ccccc1`: “inactive”; for `CSc1c(Cl)c(Cl)c(Cl)c(Cl)c1Cl`: “inactive”.
For the compound `CCCC1O[C@@H]2C[C@H]3[C@@H]4CCC5=CC(=O)C=C[C@]5(C)[C@H]4[C@@H](O)C[C@]3(C)[C@]2(C(=O)CO)O1` (stereo not given in full), the AC50 is 81.5 nM (active).
In the case of `C=C(CC(=O)O)C(=O)O`, the result was inactive.
For the compound `O=C(O)CNc1ccccc1`, the outcome was inactive.
For the compound `C[C@H]1O[C@@H](O[C@H]2[C@@H](O)C[C@H](O[C@H]3[C@@H](O)C[C@H](O[C@H]4CC[C@@]5(C)[C@H](CC[C@@H]6[C@@H]5C[C@@H](O)[C@]5(C)[C@@H](C7=CC(=O)OC7)CC[C@]65O)C4)O[C@@H]3C)O[C@@H]2C)C[C@H](O)[C@@H]1O`, the AC50 is 3300 nM (active).
As for `CCc1ccc(O)cc1`, the call was inactive.
Take `CCCC[P+](CCCC)(CCCC)CCCC`: the compound was called inactive.
As for `NC(=S)NNC(N)=S`, the call was inactive.
Consider `O=C1OC[C@H](Cc2cccc(O)c2)[C@H]1Cc1cccc(O)c1`, for which the result was inactive.
